{"source": "PubChem BioAssay (NCATS)", "note": "Results filed as inconclusive are left out. A call without a number means that no potency is given here. Active and inactive are the calls of the source. Calls follow the shape of the dose curve; as a rule, active = well fitted cell-killing curve with a large enough effect; inconclusive = small, poorly fitted or top-dose-only effect, or effect the other way; inactive = no such curve, though single readings can be large or run the other way. Also: nearly all actives have a fitted effect of over 30% in size. Potency is read from the fitted curve at half-maximal effect."}
{"assay": "Quantitative High-Throughput drug screen in 47 multiple myeloma cell lines against the NCATS MIPE library collection: RPMI8226_ATCC cell viability assay (AID 1919871)", "conditions": "RPMI8226 myeloma viability, CellTiter-Glo ATP luminescence, 48 h; series mostly up to 45.8 µM", "in_short": "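ATP-based CellTiter-Glo luminescence after 48 h drug exposure (37 °C, 5% CO2) of 500 myeloma cells per well. DMSO-only wells set 100% viability, media-only wells 0%; MIPE 4.0 library added by pin tool.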"}
{"compound": "CC[C@@H](C(N)=O)N1CCCC1=O", "Potency": "inactive"}
{"compound": "C#C[C@]1(O)C=C[C@@H]2[C@@H]3CCC4=CC(=O)CC[C@@H]4[C@H]3CC[C@@]21CC", "Potency": "inactive"}
{"compound": "CC1(N2CCC(n3c([C@@H]4CCCNC4)nc4ccccc43)CC2)CCCCCCC1", "Potency": "20.9 µM (active)"}
{"compound": "CCNC(=O)CC1N=C(c2ccc(Cl)cc2)c2cc(OC)ccc2-n2c(C)nnc21", "note": "(configuration not stated)", "Potency": "4.69 µM (active)"}
{"compound": "CC(=CCCC1=CCC(C2=CC(=O)OC2O)OC1O)CCC1=C(C)CCCC1(C)C", "note": "(configuration not stated)", "Potency": "0.0118 µM (active)"}
{"compound": "C[C@@H]1CC[C@@]2(OC1)O[C@H]1C[C@H]3[C@@H]4CC=C5C[C@@H](O[C@@H]6O[C@H](CO)[C@@H](O[C@@H]7O[C@@H](C)[C@H](O)[C@@H](O)[C@@H]7O)[C@H](O)[C@@H]6O[C@@H]6O[C@@H](C)[C@H](O)[C@@H](O)[C@@H]6O)CC[C@]5(C)[C@@H]4CC[C@]3(C)[C@@H]1[C@H]2C", "Potency": "2.35 µM (active)"}
{"compound": "COc1ccc2c(c1)[C@]13CCCCC1C(C2)N(C)CC3", "note": "(some centres not stated)", "Potency": "inactive"}
{"assay": "Quantitative High-Throughput drug screen in 47 multiple myeloma cell lines against the NCATS MIPE library collection: OPM2_DSMZ cell viability assay (AID 1919872)", "conditions": "OPM2 myeloma viability, CellTiter-Glo ATP luminescence, 48 h; series mostly up to 45.8 µM", "in_short": "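qHTS of the MIPE 4.0 collection: 500 myeloma cells/well, 48 h drug exposure at 37C in 5% CO2, then CellTiter-Glo for 5 min at room temperature before luminescence reading.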"}
{"compound": "CC(N[C@H]1C[C@H]1c1ccccc1)c1ccc2c(c1)OCCO2", "note": "(some centres not stated)", "Potency": "inactive"}
{"compound": "CC(=Cc1csc(C)n1)[C@@H]1C[C@H]2O[C@]2(C)CCC[C@H](C)[C@@H](O)[C@@H](C)C(=O)C(C)(C)[C@@H](O)CC(=O)O1", "Potency": "inactive"}
{"compound": "O=c1cccc2n1CC1CNC[C@H]2C1", "Potency": "inactive"}
{"compound": "Cc1c(N)nc([C@H](CC(N)=O)NC[C@@H](N)C(N)=O)nc1C(=O)N[C@H](C(=O)N[C@@H](C)[C@H](O)[C@@H](C)C(=O)N[C@@H](C(=O)NCCc1nc(-c2nc(C(=O)NCCC[S+](C)C)cs2)cs1)[C@@H](C)O)C(O[C@H]1O[C@H](CO)[C@H](O)[C@@H](O)[C@@H]1O[C@H]1O[C@H](CO)[C@@H](O)[C@H](OC(N)=O)[C@H]1O)c1cnc[nH]1", "note": "(some centres not stated)", "Potency": "2.35 µM (active)"}
{"compound": "NC1CC1c1ccccc1", "note": "(configuration not stated)", "Potency": "inactive"}
{"compound": "CC(C)(O)C(=O)Nc1ccc([N+](=O)[O-])c(C(F)(F)F)c1", "Potency": "inactive"}
{"compound": "CCOC(=O)c1cncn1[C@H](C)c1ccccc1", "Potency": "inactive"}
{"compound": "C[C@](O)(COc1ccc(C#N)cc1)C(=O)Nc1ccc(C#N)c(C(F)(F)F)c1", "Potency": "inactive"}
{"compound": "CC(O)=C(C#N)C(=O)Nc1cc(Br)ccc1Br", "Potency": "inactive"}
{"compound": "CCN(CC)C(=O)c1ccc(C2=CC3(CCNCC3)Oc3cccc(O)c32)cc1", "Potency": "inactive"}
{"compound": "C#CC1(O)CCC2C3CCC4=CC(=O)CCC4(C)C3CCC21C", "note": "(configuration not stated)", "Potency": "inactive"}
{"compound": "C[C@]12CC[C@@H]3[C@@H](CCC4=CC(=O)CC[C@@H]43)[C@@H]1CC[C@@H]2OC(=O)CCc1ccccc1", "Potency": "inactive"}
{"compound": "CCC(=O)OC1CCC2C3CCC4=CC(=O)CC[C@@]4(C)C3CC[C@]12C", "note": "(some centres not stated)", "Potency": "inactive"}
{"compound": "CC(=O)N(C)c1cccc(-c2ccnc3c(C(=O)c4cccs4)cnn23)c1", "Potency": "inactive"}
{"compound": "c1ccc(CCCN2CCN(CCOC(c3ccccc3)c3ccccc3)CC2)cc1", "Potency": "26.4 µM (active)"}
{"compound": "CN(C)NC(=O)CCC(=O)O", "Potency": "inactive"}
{"compound": "CCOC(=O)c1c(C(C#N)=CN)c2ccc(Cl)c(Cl)c2n1C", "Potency": "inactive"}
{"compound": "O=C(Oc1ccc([N+](=O)[O-])cc1)N1CCC(C(O)(c2ccc3c(c2)OCO3)c2ccc3c(c2)OCO3)CC1", "Potency": "inactive"}
{"compound": "CN(C)[C@@H]1C(=O)C(C(N)=O)=C(O)[C@@]2(O)C(=O)C3=C(O)c4c(O)cccc4[C@@](C)(O)[C@H]3[C@H](O)[C@@H]12", "Potency": "20.9 µM (active)"}
{"compound": "NC1=NC(=O)N2CC12", "note": "(configuration not stated)", "Potency": "inactive"}
{"compound": "CC(C)N(CCNC(=O)CN1CCCC1=O)C(C)C", "Potency": "inactive"}
{"compound": "COc1cc([C@@H]2c3cc4c(cc3[C@@H](O)C3COC(=O)C32)OCO4)cc(OC)c1O", "note": "(some centres not stated)", "Potency": "0.0418 µM (active)"}
{"compound": "CCCN1CCO[C@@H]2c3cc(O)ccc3OC[C@@H]21", "Potency": "inactive"}
{"compound": "CC[C@@H](C(N)=O)N1CCCC1=O", "Potency": "inactive"}
{"compound": "C#C[C@]1(O)C=C[C@@H]2[C@@H]3CCC4=CC(=O)CC[C@@H]4[C@H]3CC[C@@]21CC", "Potency": "inactive"}
{"compound": "C[C@]12CC[C@H](O)CC1=CC[C@H]1[C@H]3CCC(=O)[C@@]3(C)CC[C@@H]12", "Potency": "inactive"}
{"compound": "O=C1C=CC[C@@H]2[C@H]3CCCN4CCC[C@@H](CN12)[C@@H]34", "Potency": "inactive"}
{"compound": "CC1(N2CCC(n3c([C@@H]4CCCNC4)nc4ccccc43)CC2)CCCCCCC1", "Potency": "18.7 µM (active)"}
{"compound": "CCNC(=O)CC1N=C(c2ccc(Cl)cc2)c2cc(OC)ccc2-n2c(C)nnc21", "note": "(configuration not stated)", "Potency": "16.6 µM (active)"}
{"compound": "CC(=CCCC1=CCC(C2=CC(=O)OC2O)OC1O)CCC1=C(C)CCCC1(C)C", "note": "(configuration not stated)", "Potency": "inactive"}
{"compound": "C[C@@H]1CC[C@@]2(OC1)O[C@H]1C[C@H]3[C@@H]4CC=C5C[C@@H](O[C@@H]6O[C@H](CO)[C@@H](O[C@@H]7O[C@@H](C)[C@H](O)[C@@H](O)[C@@H]7O)[C@H](O)[C@@H]6O[C@@H]6O[C@@H](C)[C@H](O)[C@@H](O)[C@@H]6O)CC[C@]5(C)[C@@H]4CC[C@]3(C)[C@@H]1[C@H]2C", "Potency": "2.09 µM (active)"}
{"compound": "COc1ccc2c(c1)[C@]13CCCCC1C(C2)N(C)CC3", "note": "(some centres not stated)", "Potency": "inactive"}
{"compound": "C[C@]12Cc3cn[nH]c3C[C@@H]1CC[C@@H]1[C@H]2CC[C@@]2(C)[C@H]1CC[C@]2(C)O", "Potency": "inactive"}
{"compound": "C[C@]12CCC(=O)C(O)=C1CC[C@@H]1[C@H]3CCC(=O)[C@@]3(C)CC[C@@H]12", "Potency": "inactive"}
{"compound": "CC(C)[C@H]1C(=O)N[C@H](CO)Cc2c[nH]c3cccc(c23)N1C", "Potency": "0.0662 µM (active)"}
